Experimental data taken from the supplement of paper PMC12494721.
Where a name gives a salt, the structure may show the parent alone.

The compounds below were run on Klebsiella aerogenes DSM 30053 (assay: fold change of Putrescine concentration vs plate DMSO controls (fold change (ratio)); higher = more amine produced, active = hit call of the paper (significant change in both replicates, either direction)). Settings: incubation time: 27 h, anaerobic, 37 °C;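 for the amine columns active = adjusted P below 0.05 in both replicates with a change the same way and a mean fold change under 0.8 or over 1.25; inactive = the rest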.
Method in brief: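 Anaerobic mGAM cultures of four gut bacterial strains were grown at 37 °C for 27 h in 80 µL wells, starting at OD 0.1 before 1:1 dilution. Compounds were at 20 µM final (sweeteners 50 µM). Whole cultures were extracted with cold acetonitrile/methanol containing 0.1% formic acid and centrifuged. Amines were quantified by LC–triple-quadrupole MS (dynamic MRM) against external calibration curves and drift-corrected within batch. Each value is the fold change versus plate DMSO controls, averaged over 2 biological replicates.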

SMILES	fold change of Putrescine concentration
CCOc1ccc(NC(C)=O)cc1 [Phenacetin] (20 µM)	1.02 (inactive)
CC(C)C(=O)Nc1ccc([N+](=O)[O-])c(C(F)(F)F)c1 [Flutamide] (20 µM)	1.01 (inactive)
Cc1ccc2c([nH]c(=O)c3c(=O)cc(C(=O)OCCC(C)C)oc32)c1C [Repirinast] (20 µM)	1 (inactive)
CCCCc1oc2ccccc2c1C(=O)c1cc(I)c(OCCN(CC)CC)c(I)c1 [Amiodarone hydrochloride] (20 µM)	1.02 (inactive)
NCc1ccc(S(N)(=O)=O)cc1 [Mafenide hydrochloride] (20 µM)	1.02 (inactive)
CC[C@@H](CO)NCCN[C@@H](CC)CO [Ethambutol dihydrochloride] (20 µM)	0.987 (inactive)
Nc1c2ccccc2nc2ccccc12 [Aminacrine] (20 µM)	0.952 (inactive)
CC(C(=O)O)c1cccc(C(=O)c2ccccc2)c1 (configuration not stated) [Ketoprofen] (20 µM)	1.01 (inactive)
CCOC(=O)[C@H](CCc1ccccc1)N[C@H]1CS[C@H](c2cccs2)CN(CC(=O)O)C1=O [Temocapril hydrochloride] (20 µM)	1.03 (inactive)
CC(COc1ccccc1)N(CCCl)Cc1ccccc1 (configuration not stated) [Phenoxybenzamine hydrochloride] (20 µM)	1.02 (inactive)
CC1(C)OC(=O)NC1=O [Dimethadione] (20 µM)	1 (inactive)
c1cnc(N2CCN(Cc3ccc4c(c3)OCO4)CC2)nc1 [Piribedil] (20 µM)	0.971 (inactive)
